These results are taken from PubChem BioAssay (EPA / NIEHS).

Read-out in assay [1]: Interleukin-1 alpha (IL1a), IL1A (gene 3552)
Briefly: BSK_KF3CT_IL1a: BioMAP Diversity Plus: KF3CT Assay for Interleukin-1 alpha (IL1a) Biomarker Activity (AID 2283070). To be noted: primary human keratinocytes with fibroblasts; actives raise or lower the signal. The method, boiled down: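 Primary human keratinocyte plus foreskin fibroblast co-culture, dosed and measured at 24 h in 96-well plates. IL-1a level quantified by ELISA; bidirectional fit relative to DMSO.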

Read-out in assay [2]: TIMP metallopeptidase inhibitor 2 (TIMP2), TIMP2 (gene 7077)
Briefly: BSK_KF3CT_TIMP2: BioMAP Diversity Plus: KF3CT Assay for TIMP metallopeptidase inhibitor 2 (TIMP2) Biomarker Activity (AID 2283071). Particulars: primary human keratinocytes with fibroblasts; actives raise or lower the signal. The method, boiled down: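 Co-culture of human primary keratinocytes and foreskin fibroblasts, measured 24 h after chemical dosing. TIMP-2 quantified by ELISA and fitted in both directions relative to DMSO. Cytotoxicity checked in parallel cultures by SRB total-protein staining.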

Read-out in assay [3]: C-C motif chemokine 2 (Homo sapiens) (UniProt P13500)
As to the kind of experiment: BSK_KF3CT_MCP1: BioMAP Diversity Plus: KF3CT Assay for Monocyte Chemoattractant Protein 1 (MCP1/CCL2) Biomarker Activity (AID 2283073). Particulars: primary human keratinocytes with fibroblasts; actives raise or lower the signal. The method, boiled down:
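Human keratinocyte plus foreskin fibroblast primary co-culture exposed to chemical for 24 h. MCP-1 levels measured by ELISA. Bidirectional curve fitting relative to DMSO negative control as baseline.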

Read-out in assay [4]: Matrix Metallopeptidase 9 (MMP9), MMP9 (gene 4318)
Briefly: BSK_KF3CT_MMP9: BioMAP Diversity Plus: KF3CT Assay for Matrix Metallopeptidase 9 (MMP9) Biomarker Activity (AID 2283074).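 On AC50: MMP9 protein level quantified by ELISA in the co-culture.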 To be noted: primary human keratinocytes with fibroblasts; actives raise or lower the signal. Put shortly: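 Human keratinocyte and foreskin fibroblast co-culture exposed to chemicals for 24 h; MMP9 biomarker measured by ELISA, bidirectional fitting relative to DMSO; cytotoxicity tracked by SRB total protein staining in parallel cultures.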

Read-out in assay [5]: urokinase plasminogen activator (uPA), PLAU (gene 5328)
Briefly: BSK_KF3CT_uPA: BioMAP Diversity Plus: KF3CT Assay for urokinase plasminogen activator (uPA) Biomarker Activity (AID 2283075). Particulars: primary human keratinocytes with fibroblasts; actives raise or lower the signal. The method, boiled down: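 Primary human keratinocyte/foreskin fibroblast co-culture exposed to chemical; uPA measured by ELISA at 24 h. Bidirectional fit versus DMSO, with parallel SRB total-protein staining for cytotoxicity.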

Read-out in assay [6]: CD40, CD40 (gene 958)
As to the kind of experiment: BSK_LPS_CD40: BioMAP Diversity Plus: LPS Assay for CD40 Biomarker Activity (AID 2283076). Particulars: primary human HUVEC with PBMC; actives raise or lower the signal. Put shortly: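 Primary human umbilical vein endothelial cells co-cultured with peripheral blood mononuclear cells, LPS-stimulated, were dosed with chemical and read 24 h later. CD40 levels were measured by ELISA and fitted bidirectionally against DMSO as negative control and baseline.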

Read-out in assay [7]: E-selectin (Homo sapiens) (UniProt P16581)
As to the kind of experiment: BSK_LPS_Eselectin: BioMAP Diversity Plus: LPS Assay for Eselectin Biomarker Activity (AID 2283077). To be noted: primary human HUVEC with PBMC; actives raise or lower the signal. The method, boiled down:
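Human umbilical vein endothelial cells co-cultured with peripheral blood mononuclear cells under LPS stimulation; E-selectin measured by ELISA 24 h after chemical dosing. Activity fitted bidirectionally against DMSO as negative control and baseline.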

Read-out in assay [8]: Interleukin-8 (IL8), CXCL8 (gene 3576)
Briefly: BSK_LPS_IL8: BioMAP Diversity Plus: LPS Assay for Interleukin-8 (IL8) Biomarker Activity (AID 2283078). To be noted: primary human HUVEC with PBMC; actives raise or lower the signal. The method, boiled down: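 Human umbilical vein endothelial cells co-cultured with PBMC were stimulated with LPS; IL-8 levels were measured by ELISA 24 h after chemical dosing. Activity was fitted bidirectionally against DMSO as negative control and baseline.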

Assay [9] in a line: BSK_LPS_SRB: Viability Assessment in the BioMAP Diversity Plus: LPS Assay (AID 2283079).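 Further: total protein by sulforhodamine B absorbance as a cytotoxicity measure; measured one day after compound addition; fitted in both directions against DMSO so loss or gain of signal counts.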 Particulars: primary human HUVEC with PBMC. The method, boiled down:
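Human umbilical vein endothelial cells co-cultured with PBMC (LPS system) were dosed for 24 h. Total protein was stained with 0.1% sulforhodamine B after 10% TCA fixation, read at 560 nm, and fitted bidirectionally against DMSO baseline.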

Read-out in assay [10]: Interleukin-1 alpha (IL1a), IL1A (gene 3552)
Briefly: BSK_LPS_IL1a: BioMAP Diversity Plus: LPS Assay for Interleukin-1 alpha (IL1a) Biomarker Activity (AID 2283080). To be noted: primary human HUVEC with PBMC; actives raise or lower the signal. The method, boiled down: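 Human umbilical vein endothelial cells co-cultured with peripheral blood mononuclear cells were LPS-stimulated and exposed to test chemicals for 24 h. IL-1 alpha was quantified by ELISA, with bidirectional curve fitting against DMSO as the negative control and baseline.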

Read-out in assay [11]: Monocyte Chemoattractant Protein-1 (MCP1), CCL2 (gene 6347)
As to the kind of experiment: BSK_LPS_MCP1: BioMAP Diversity Plus: LPS Assay for Monocyte Chemoattractant Protein-1 (MCP1) Biomarker Activity (AID 2283081).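 On AC50: secreted MCP-1 protein quantified by ELISA in culture supernatant.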 To be noted: primary human HUVEC with PBMC; actives raise or lower the signal. The method, boiled down: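 HUVEC plus PBMC co-culture (human primary cells, LPS system) exposed to test chemical for 24 h; MCP-1 measured by ELISA. Bidirectional curve fitting against DMSO baseline; parallel SRB total-protein staining flags overt cytotoxicity.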

A short description of assay [12]: BSK_LPS_PGE2: BioMAP Diversity Plus: LPS Assay for Prostaglandin E2 (PGE2) Biomarker Activity (AID 2283082).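 On AC50: secreted prostaglandin E2 measured by ELISA in LPS-stimulated co-culture.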 Particulars: primary human HUVEC with PBMC; actives raise or lower the signal. Put shortly:
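HUVEC plus human PBMC co-culture stimulated with LPS; secreted PGE2 quantified by ELISA 24 h after chemical dosing. Activity fitted bidirectionally against DMSO baseline; parallel SRB staining (0.1% SRB after 10% TCA fixation, 560 nm) flags overt cytotoxicity.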

Read-out in assay [13]: Macrophage colony-stimulating factor (MCSF), CSF1 (gene 1435)
Briefly: BSK_LPS_MCSF: BioMAP Diversity Plus: LPS Assay for Macrophage colony-stimulating factor (MCSF) Biomarker Activity (AID 2283083). To be noted: primary human HUVEC with PBMC; actives raise or lower the signal. Put shortly: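 Human umbilical vein endothelial cells co-cultured with peripheral blood mononuclear cells were exposed to compound for 24 h. M-CSF levels were measured by ELISA, and bidirectional curve fitting used DMSO as the negative control and baseline.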

Read-out in assay [14]: Tissue Factor, F3 (gene 2152)
Briefly: BSK_LPS_TissueFactor: BioMAP Diversity Plus: LPS Assay for Tissue Factor Biomarker Activity (AID 2283084). To be noted: primary human HUVEC with PBMC; actives raise or lower the signal. Put shortly:
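Human umbilical vein endothelial cells co-cultured with peripheral blood mononuclear cells were dosed and stimulated with LPS. Cell-surface CD142 was quantified by ELISA at 24 h. Activity was fitted bidirectionally against DMSO baseline.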

Read-out in assay [15]: Tumor necrosis factor (Homo sapiens) (UniProt P01375)
As to the kind of experiment: BSK_LPS_TNFa: BioMAP Diversity Plus: LPS Assay for Tumour Necrosis Factor alpha (TNFa) Biomarker Activity (AID 2283085). To be noted: primary human HUVEC with PBMC; actives raise or lower the signal. Put shortly: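 Human umbilical vein endothelial cells co-cultured with PBMC and stimulated with LPS. TNFa was measured by ELISA 24 h after chemical dosing, fitted bidirectionally relative to DMSO.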

Read-out in assay [16]: Vascular cell adhesion molecule 1 (VCAM1), VCAM1 (gene 7412)
As to the kind of experiment: BSK_LPS_VCAM1: BioMAP Diversity Plus: LPS Assay for Vascular cell adhesion molecule 1 (VCAM1) Biomarker Activity (AID 2283086). Particulars: primary human HUVEC with PBMC; actives raise or lower the signal. Put shortly: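 Human umbilical vein endothelial cells co-cultured with PBMC and stimulated with LPS; VCAM-1 measured by ELISA 24 h after dosing. Bidirectional curve fitting against DMSO baseline; cytotoxicity tracked in parallel by SRB total-protein staining.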

Read-out in assay [17]: CD38, CD38 (gene 952)
Briefly: BSK_SAg_CD38: BioMAP Diversity Plus: SAg Assay for CD38 Biomarker Activity (AID 2283087). To be noted: primary human HUVEC with PBMC; actives raise or lower the signal. The method, boiled down: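 Human HUVEC plus PBMC co-culture stimulated with superantigen; CD38 measured by ELISA 24 h after chemical dosing. Fluorescence read-out, bidirectional fit against DMSO; cytotoxicity tracked in parallel by SRB and Alamar Blue.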

Read-out in assay [18]: CD40, CD40 (gene 958)
Briefly: BSK_SAg_CD40: BioMAP Diversity Plus: SAg Assay for CD40 Biomarker Activity (AID 2283088). Particulars: primary human HUVEC with PBMC; actives raise or lower the signal. The method, boiled down: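 Human umbilical vein endothelial cells co-cultured with PBMC; CD40 levels measured by ELISA with fluorescence read-out 24 h after chemical dosing. Gain or loss of signal fitted bidirectionally against DMSO baseline.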

Read-out in assay [19]: CD69, CD69 (gene 969)
Briefly: BSK_SAg_CD69: BioMAP Diversity Plus: SAg Assay for CD69 Biomarker Activity (AID 2283089).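 On AC50: cell surface CD69 protein quantified by ELISA with fluorescence detection.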 Particulars: primary human HUVEC with PBMC; actives raise or lower the signal. The method, boiled down: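 Values derive from bidirectional fitting relative to DMSO vehicle. Cells: umbilical vein endothelium plus peripheral blood mononuclear cells, treated 24 h before fluorescent ELISA for CD69.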

Read-out in assay [20]: Transforming growth factor beta 1 (TGFb1), TGFB1 (gene 7040)
As to the kind of experiment: BSK_KF3CT_TGFb1: BioMAP Diversity Plus: KF3CT Assay for Transforming growth factor beta 1 (TGFb1) Biomarker Activity (AID 2283072). To be noted: primary human keratinocytes with fibroblasts; actives raise or lower the signal. The method, boiled down:
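Human keratinocyte/foreskin fibroblast co-culture; TGF-b1 measured by ELISA 24 h after dosing, fitted bidirectionally versus DMSO. Cytotoxicity checked in parallel cultures by total protein (SRB staining, 560 nm).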

Molecules are shown by their SMILES. Values joined by “and” are separate entries in the source; they are usually repeats but may differ in a detail not shown here. Equal values may be shown once. Some structures have more than one record in an assay (separate samples or runs), and their calls can disagree. Active and inactive are the calls of the source. How the source made its calls: active means hit-call score of the fitted dose curve at least 0.9, where 1 is the maximum; inactive means score below 0.9.

Chain of Tumor necrosis factor (Homo sapiens) (P01375 whole entry, looked up): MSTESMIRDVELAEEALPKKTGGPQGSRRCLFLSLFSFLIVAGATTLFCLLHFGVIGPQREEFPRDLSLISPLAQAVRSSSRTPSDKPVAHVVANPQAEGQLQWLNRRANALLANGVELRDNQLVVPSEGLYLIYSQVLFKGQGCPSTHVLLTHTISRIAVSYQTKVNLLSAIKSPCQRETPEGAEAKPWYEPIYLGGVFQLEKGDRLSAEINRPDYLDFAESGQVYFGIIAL
Chain of E-selectin (Homo sapiens) (P16581 whole entry, looked up): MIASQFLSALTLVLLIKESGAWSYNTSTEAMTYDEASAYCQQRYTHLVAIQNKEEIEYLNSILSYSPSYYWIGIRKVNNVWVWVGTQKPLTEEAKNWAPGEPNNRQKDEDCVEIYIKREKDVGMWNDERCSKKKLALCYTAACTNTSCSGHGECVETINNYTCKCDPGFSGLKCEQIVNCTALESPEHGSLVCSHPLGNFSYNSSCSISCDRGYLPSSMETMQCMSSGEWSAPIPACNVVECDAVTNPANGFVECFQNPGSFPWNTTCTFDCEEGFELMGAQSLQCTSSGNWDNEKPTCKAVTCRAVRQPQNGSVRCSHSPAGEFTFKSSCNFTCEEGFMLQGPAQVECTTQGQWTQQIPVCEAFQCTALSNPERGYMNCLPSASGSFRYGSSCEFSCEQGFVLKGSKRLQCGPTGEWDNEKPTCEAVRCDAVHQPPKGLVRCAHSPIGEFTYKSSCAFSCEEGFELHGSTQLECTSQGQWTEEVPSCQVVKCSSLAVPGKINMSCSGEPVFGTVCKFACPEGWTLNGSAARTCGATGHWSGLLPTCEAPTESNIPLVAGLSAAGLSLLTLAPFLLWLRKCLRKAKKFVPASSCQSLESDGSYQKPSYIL

On to `OCC(F)(F)C(F)(F)C(F)(F)C(F)(F)C(F)(F)C(F)F`, for which the outcome in [1], in [2], in assay [3], in assay [4], in assay [5] and in assay [6] was inactive. For the same compound, the result in assay [7], in [8], in assay [9], in assay [10], in assay [11] and in assay [12] was inactive. Besides, the outcome in assay [13], in assay [14], in assay [15], in assay [16], in assay [17] and in [18] was inactive. Further, the result in assay [19] was inactive.
Turning to `C=CC(F)(F)C(F)(F)C(F)(F)C(F)(F)C(F)(F)C(F)(F)C(F)(F)C(F)(F)C=C`, the outcome in assay [1], in [2], in assay [3], in assay [4], in assay [5] and in assay [6] was inactive. Also, the result in assay [7], in [8], in [9], in assay [10], in [11] and in assay [12] was inactive. Besides, the outcome in [14], in [15], in [16], in [17], in assay [18] and in assay [19] was inactive.
Regarding `CC(=O)Nc1ccc(N=Nc2cc(C)ccc2O)cc1`, the outcome in [2], in assay [20], in assay [3], in assay [4], in [5] and in assay [6] was inactive. The outcome in assay [7], in assay [8], in assay [9], in [10], in assay [11] and in assay [12] was inactive. For the same compound, the outcome in [13], in [14], in [15] and in assay [18] was inactive. Besides, the figures for the AC50 in assay [16], in assay [17] and in assay [19] were 5.06 µM (active), 7.17 µM (active) and 5.73 µM (active), respectively.
As for `C=C(C)C(=O)OCC(F)(F)C(F)(F)C(F)(F)F`, the outcome in [1], in assay [2], in assay [3], in assay [4], in assay [5] and in assay [6] was inactive. Moreover, the outcome in [7], in [8], in assay [9], in assay [10], in assay [11] and in [12] was inactive. The outcome in [13], in [14], in assay [15], in assay [16], in assay [17] and in [18] was inactive. In addition, the result in assay [19] was inactive.
`O=C(O)C(F)(F)C(F)(F)C(F)(F)C(F)(F)C(F)(F)C(F)(F)C(F)(F)C(F)(F)C(F)(F)C(F)F`: the AC50 (usually the concentration giving half of the maximal activity seen) was 42.2 µM (active) in [2]; 30 µM (active) and 11.4 µM (active) in assay [3]; 16.2 µM (active) and 12.5 µM (active) in assay [4]; 47.5 µM (active) and 54.1 µM (active) in [5]; 24.9 µM (active) and 41.6 µM (active) in assay [6]; 58.3 µM (active) in [7]. The AC50 in [8] was 55 µM (active); in assay [9] it was 46.9 µM (active) and 55 µM (active); in assay [10], 54.9 µM (active); in [11], 41.1 µM (active) and 44.3 µM (active); in assay [12] it was 42.6 µM (active) and 48.8 µM (active); in [16], 52.5 µM (active) and 46.9 µM (active). The concentration at half-maximal activity (AC50) in assay [17] is 48.3 µM (active) and 46.3 µM (active); in assay [18] it was 41.9 µM (active) and 44.6 µM (active); in [19], 37.6 µM (active) and 47.3 µM (active). Further, the outcome in [2], in assay [7], in assay [8], in assay [10], in [13] and in [14] was inactive. The result in assay [15] was inactive.
